Data: PubChem BioAssay (NCATS)
“And” between values parts separate entries of the source, which are not always exact repeats. Equal values may be shown once. Inconclusive results are not listed. The source made the active and inactive calls. Unless noted, calls come from the whole dose curve; as a rule, active = well fitted curve in the direction sought with a large enough effect; inconclusive = small, poorly fitted or top-dose-only effect, or another doubt; inactive = no such curve, though single readings can be large; an effect the other way counts as inactive or inconclusive.

How the values were obtained:
[1] = Cellular Toxicity (caspase-3) HepG2 (AID 654);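 note: cells exposed to compound for 16 hours before reading; 0% = DMSO alone and 100% = caspase signal from 100 µM tamoxifen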
Method in brief: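 qHTS, HepG2, 1500 cells/well, complete medium; cpd 16 h 37 °C; Caspase-Glo 3/7, 20 min RT; lum. Norm: DMSO vs 100 uM tamoxifen; AC50 Hill fit.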

[2] = Cellular Toxicity (caspase-3) Jurkat (AID 655);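 note: cells exposed to compound for 16 h at 37 °C before reading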
Method in brief: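 Caspase 3/7 activation is scored as increased luminescence in Jurkat cells cultured with compound for 16 hours in complete medium. AC50 values come from Hill fits of qHTS concentration-response data normalized to DMSO and 100 uM tamoxifen controls.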

[3] = Cellular Toxicity (caspase-3) HUV-EC-C (AID 656);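 note: 0% = DMSO basal and 100% = 100 µM tamoxifen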
Method in brief: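 Read-out: luminescence proportional to caspase 3/7 activity, measured 20 min after adding Caspase-Glo 3/7 reagent. Cells (HUV-EC-C) had received compound for 16 hr at 37°C. Increases relative to DMSO and 100 uM tamoxifen gave concentration-response AC50 values.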

[4] = Cellular Toxicity (caspase-3) SHSY5Y (AID 657);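 note: cells exposed to compound for 16 hours at 37 °C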
Method in brief: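 Cells plated and incubated 5 h at 37 °C, dosed over a concentration range, incubated 16 h, then given Caspase-Glo 3/7 reagent for 1 h at room temperature before luminescence reading. Staurosporine (10 uM) defined full stimulation.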

[5] = Cellular Toxicity (caspase-3) BJ (AID 658);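 note: 0% = DMSO basal and 100% = 10 µM staurosporine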
Method in brief: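 Readout: Caspase-Glo 3/7 luminescence increase in BJ cells after 16 hr treatment at 37 °C. Staurosporine and tamoxifen served as positive controls; AC50 values came from Hill modelling of data normalized to DMSO and 10 uM staurosporine.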

[6] = Cellular Toxicity (caspase-3) MRC-5 (AID 659);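 note: cells exposed to compound for 16 h at 37 °C; 0% = DMSO basal and 100% = 10 µM staurosporine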
Method in brief: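 Concentration-dependent caspase 3/7 activation is measured in human normal lung fibroblasts (MRC-5) following 16-hour treatment. AC50 values come from standard Hill-equation modeling of luminescence normalized to DMSO and 10 uM staurosporine.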

[7] = Cellular Toxicity (caspase-3) Mesangial (AID 660);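 note: cells exposed to compound for 16 h before the caspase read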
Method in brief: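 Concentration-response qHTS: compound-induced rise in caspase 3/7 luminescence in human mesangial cells after 16 h, normalized to DMSO and 100 uM tamoxifen controls.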

[8] = Cellular Toxicity (caspase-3) SK-N-SH (AID 661);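 note: 0% = DMSO basal and 100% = 10 µM staurosporine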
Method in brief: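 Caspase 3/7 activation is measured as a luminescence increase from aminoluciferin released by substrate cleavage in SK-N-SH cells after 16 hr compound treatment; values are AC50 from concentration-response curves.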

[9] = Cellular Toxicity (caspase-3) H-4-II-E (AID 663);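 note: cells exposed to compound for 16 hr before readout; 0% = DMSO basal and 100% = 100 µM tamoxifen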
Method in brief: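 Apoptosis induction is scored as increased luminescence from caspase 3/7 substrate cleavage in rat hepatoma H-4-II-E cells exposed to compound for 16 hr. Activity is scaled between DMSO and 100 uM tamoxifen.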

[10] = Cellular Toxicity (caspase-3) Hek293 (AID 664);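 note: cells exposed to compound for 16 h at 37 °C before readout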
Method in brief: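 Activation of caspase-3/7 is measured as increased luminescence from cleaved peptide-aminoluciferin substrate in HEK293 cells treated 16 hours at 37 °C. AC50 values come from Hill-equation fits of concentration-response data.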

[11] = Cellular Toxicity (caspase-3) N2a (AID 665);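 note: compound exposure lasted 16 h at 37 °C before readout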
Method in brief: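 Plated mouse neuroblastoma N2a cells received titrated compounds for 16 h in complete medium. Caspase activity was then detected with a peptide-aminoluciferin luminescent reagent.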

[12] = Cellular Toxicity (caspase-3) NIH 3T3 (AID 666);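 note: caspase signal read after 16 h compound exposure; 0% = DMSO basal and 100% = 100 µM tamoxifen stimulation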
Method in brief: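 Concentration-response qHTS in NIH 3T3 mouse fibroblasts scores caspase-3/7 activation as rising luminescence after 16 hr compound exposure. Signals are scaled between DMSO-only and 100 uM tamoxifen.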

[13] = target: Thyroid hormone receptor beta (Homo sapiens) (UniProt P10828); assay: qHTS assay for small molecule antagonists of thyroid hormone receptor beta signaling (AID 588547; active = well fitted inhibition curve with a large enough effect in the signal ratio, with a control signal flat, not every such curve was filed as active; the % refers to the signal ratio;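 note: cells stimulated with 0.4 nM T3 agonist during compound exposure; series mostly up to about 77 µM; % is set by controls: 0 for no effect and ±100 for the full control effect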); conditions: TR-UAS-bla HEK293, beta-lactamase ratio, antagonist mode, 18 h
Chain of Thyroid hormone receptor beta (Homo sapiens) (P10828 whole entry, looked up): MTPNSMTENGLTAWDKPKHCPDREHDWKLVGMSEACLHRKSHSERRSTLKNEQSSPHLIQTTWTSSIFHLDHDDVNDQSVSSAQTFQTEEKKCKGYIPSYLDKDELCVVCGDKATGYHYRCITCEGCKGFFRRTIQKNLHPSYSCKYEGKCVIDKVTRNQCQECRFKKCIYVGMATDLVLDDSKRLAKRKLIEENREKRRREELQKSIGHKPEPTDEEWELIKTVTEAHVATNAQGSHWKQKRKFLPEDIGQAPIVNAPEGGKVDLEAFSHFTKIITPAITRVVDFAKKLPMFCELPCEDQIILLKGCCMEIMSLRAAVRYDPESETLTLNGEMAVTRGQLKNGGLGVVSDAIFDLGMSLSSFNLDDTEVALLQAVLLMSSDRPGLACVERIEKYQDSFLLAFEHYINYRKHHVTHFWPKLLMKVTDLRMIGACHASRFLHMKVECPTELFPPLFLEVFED
Method in brief: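 Inhibition of T3-driven (0.4nM final) beta-lactamase reporter activity was measured over 0.59 nM to 92 uM compound after 18 h at 37 C. The cells were GripTite HEK293 TR-UAS-bla in charcoal/dextran-stripped serum, with CCF4 ratio read-out and IC50 from Hill fits.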

[14] = target: Voltage-gated inwardly rectifying potassium channel KCNH2 (Homo sapiens) (UniProt Q12809); assay: qHTS Assay for Small Molecule Inhibitors of the Human hERG Channel Activity (AID 588834);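 note: top concentration of the series differs between compounds; % is set by controls: 0 for no effect and ±100 for the full control effect; lower thallium flux fluorescence means stronger hERG block; nearly all actives have a fitted effect of over 50% in size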
Chain of Voltage-gated inwardly rectifying potassium channel KCNH2 (Homo sapiens) (Q12809 whole entry, looked up): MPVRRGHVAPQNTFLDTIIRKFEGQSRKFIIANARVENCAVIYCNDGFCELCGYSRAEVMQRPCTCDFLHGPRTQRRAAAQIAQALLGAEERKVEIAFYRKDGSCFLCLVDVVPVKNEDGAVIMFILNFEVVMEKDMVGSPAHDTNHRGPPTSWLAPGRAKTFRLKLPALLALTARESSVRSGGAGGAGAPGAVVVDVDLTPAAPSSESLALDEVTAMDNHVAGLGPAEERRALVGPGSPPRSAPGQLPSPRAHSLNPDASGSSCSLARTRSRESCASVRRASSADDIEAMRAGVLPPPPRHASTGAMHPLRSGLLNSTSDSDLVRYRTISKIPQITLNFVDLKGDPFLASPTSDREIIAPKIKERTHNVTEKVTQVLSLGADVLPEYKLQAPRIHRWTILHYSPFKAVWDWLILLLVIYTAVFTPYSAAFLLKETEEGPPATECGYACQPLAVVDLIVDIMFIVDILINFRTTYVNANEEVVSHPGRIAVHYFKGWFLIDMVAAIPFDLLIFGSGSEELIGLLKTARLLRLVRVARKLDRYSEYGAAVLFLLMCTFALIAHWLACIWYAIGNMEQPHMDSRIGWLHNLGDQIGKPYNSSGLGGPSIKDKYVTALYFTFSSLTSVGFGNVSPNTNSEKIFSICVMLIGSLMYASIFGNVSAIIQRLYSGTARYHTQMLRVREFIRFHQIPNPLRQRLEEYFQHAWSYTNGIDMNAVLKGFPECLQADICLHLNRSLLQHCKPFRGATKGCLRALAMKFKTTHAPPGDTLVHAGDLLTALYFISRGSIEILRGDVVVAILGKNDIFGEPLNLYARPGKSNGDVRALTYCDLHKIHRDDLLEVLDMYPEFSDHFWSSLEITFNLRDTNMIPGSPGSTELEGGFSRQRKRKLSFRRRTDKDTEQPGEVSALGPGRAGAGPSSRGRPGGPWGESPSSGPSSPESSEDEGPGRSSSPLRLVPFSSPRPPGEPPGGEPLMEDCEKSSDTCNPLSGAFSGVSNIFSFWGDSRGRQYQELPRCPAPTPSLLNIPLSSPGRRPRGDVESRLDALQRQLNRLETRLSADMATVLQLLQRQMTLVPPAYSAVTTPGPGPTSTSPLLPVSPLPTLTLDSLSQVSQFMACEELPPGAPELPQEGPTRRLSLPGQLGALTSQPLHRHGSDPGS
Method in brief: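 Measured: FluxOR fluorescence after thallium stimulation in U2OS cells transduced with hERG by baculovirus. Compounds pre-incubated around 10 min; medium Opti-MEM with 2% FCS. AC50 from Hill equation.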

[15] = qHTS assay for small molecule disruptors of the mitochondrial membrane potential - 1 hr assay (AID 651754; calls by dose curve; note: % is set by controls: 0 for no effect and ±100 for the full control effect; nearly all actives have a fitted effect of over 35% in size)
Method in brief: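 Steps: seed HepG2 cells and let attach overnight; pin-transfer compound or vehicle; incubate 1 hr at 37C; add Mito-MPS dye for 30 min; read two-channel fluorescence for monomer and aggregate forms.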

[16] = qHTS assay for small molecule disruptors of the mitochondrial membrane potential - 5 hr assay (AID 651755; calls by dose curve; note: % is set by controls: 0 for no effect and ±100 for the full control effect; nearly all actives have a fitted effect of over 40% in size)
Method in brief: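 HepG2, 2,000 cells/well, overnight attach; cpd or DMSO 5 hr, 37C/5% CO2; Mito-MPS 30 min 37C; fluor 490/535 + 540/590 nm.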

[17] = target: Tumor necrosis factor (Homo sapiens) (UniProt P01375); assay: qHTS assay to identify small molecules that stimulate Tumor Necrosis Factor-alpha (TNF-alpha) secretion (AID 651757; active = well fitted curve in the direction sought with a large enough effect in the signal ratio; the % refers to the signal ratio; note: 0% is about no effect)
Chain of Tumor necrosis factor (Homo sapiens) (P01375 whole entry, looked up): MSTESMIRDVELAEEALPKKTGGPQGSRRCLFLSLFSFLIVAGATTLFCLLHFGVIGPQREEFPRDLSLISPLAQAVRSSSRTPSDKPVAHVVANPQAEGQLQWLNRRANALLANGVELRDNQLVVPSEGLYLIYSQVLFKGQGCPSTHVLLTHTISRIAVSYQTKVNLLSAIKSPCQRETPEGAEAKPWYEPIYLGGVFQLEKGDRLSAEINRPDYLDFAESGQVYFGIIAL
Method in brief: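 Secreted TNF-alpha from compound-treated THP-1 cells (17 hrs, 37 C) was quantified with a homogeneous time-resolved fluorescence antibody assay.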

[18] = qHTS assay for environmental chemicals that activate the Aryl hydrocarbon Receptor (AhR) signaling pathway (AID 651777); conditions: 1A2-DRE human hepatoma cells, luciferase, 24 h; stronger effect = higher value; note: % of control where 0% means no effect; nearly all actives have a fitted effect of over 15% in size
Method in brief: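 Concentration–response screening used 1,200 1A2-DRE cells per well, 24 hr compound exposure (37 C, 5% CO2), and One-Glo luminescence as the AhR-driven CYP1A2 reporter signal.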

[19] = target: Peroxisome proliferator-activated receptor alpha (Homo sapiens) (UniProt Q07869); assay: qHTS assay for small molecule agonists of the peroxisome proliferator-activated receptor alpha (PPARalpha) signaling pathway (AID 651778); conditions: PathHunter PPARalpha complementation, chemiluminescence, 6 h; stronger effect = higher value; note: % of control where 0% means no effect
Chain of Peroxisome proliferator-activated receptor alpha (Homo sapiens) (Q07869 whole entry, looked up): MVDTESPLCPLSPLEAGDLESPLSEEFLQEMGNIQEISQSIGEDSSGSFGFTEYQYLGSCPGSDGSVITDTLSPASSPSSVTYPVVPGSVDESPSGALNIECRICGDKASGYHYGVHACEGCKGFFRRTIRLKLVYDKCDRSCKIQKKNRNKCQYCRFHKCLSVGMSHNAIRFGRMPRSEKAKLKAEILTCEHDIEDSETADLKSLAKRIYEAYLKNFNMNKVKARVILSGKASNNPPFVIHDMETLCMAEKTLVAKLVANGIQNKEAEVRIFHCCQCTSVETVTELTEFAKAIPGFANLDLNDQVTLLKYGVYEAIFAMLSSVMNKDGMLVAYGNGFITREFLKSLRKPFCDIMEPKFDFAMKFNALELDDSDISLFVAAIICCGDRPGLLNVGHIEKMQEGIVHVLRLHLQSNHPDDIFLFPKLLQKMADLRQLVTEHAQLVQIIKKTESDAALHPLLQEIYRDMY
Method in brief: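 Chemiluminescence from complemented enzyme reported PPARalpha activation in cells after 6 hr of compound treatment at 37 C. The detection reagent was incubated for 60 min at room temperature, and compounds were scored as agonists.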

[20] = target: Nuclear receptor subfamily 1 group I member 2 (Rattus norvegicus) (UniProt Q9R1A7); assay: qHTS assay for small molecule activators of the rat pregnane X receptor (rPXR) signaling pathway (AID 651751; call rule not given here; note: 0% is about no effect); conditions: rPXR reporter cells, luciferase (One-Glo), 24 h
Chain of Nuclear receptor subfamily 1 group I member 2 (Rattus norvegicus) (Q9R1A7 whole entry, looked up): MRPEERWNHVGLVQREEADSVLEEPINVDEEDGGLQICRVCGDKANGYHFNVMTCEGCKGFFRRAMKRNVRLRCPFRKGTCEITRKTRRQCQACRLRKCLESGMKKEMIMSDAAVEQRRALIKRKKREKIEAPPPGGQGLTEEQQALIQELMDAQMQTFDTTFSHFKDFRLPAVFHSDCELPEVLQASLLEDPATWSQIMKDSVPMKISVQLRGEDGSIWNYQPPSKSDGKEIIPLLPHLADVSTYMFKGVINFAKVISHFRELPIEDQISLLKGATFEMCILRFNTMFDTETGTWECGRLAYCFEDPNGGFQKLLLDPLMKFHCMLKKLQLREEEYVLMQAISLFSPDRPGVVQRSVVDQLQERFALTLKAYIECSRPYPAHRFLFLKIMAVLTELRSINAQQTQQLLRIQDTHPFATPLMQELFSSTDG

Cc1occc(=O)c1O
inactive: outcome [1] | outcome [2] | outcome [3] | outcome [4] | outcome [5] | outcome [6] | outcome [7] | outcome [8] | outcome [9] | outcome [10] | outcome [11] | outcome [12] | activity change % (negative = inhibition) [13] -20.8% | Potency [14] | outcome [15] | outcome [16] | outcome [17] | activation [18] 0.287% | max response [19] -2.16% | max response [20] 3.86%

CC1=CC(=O)CC(C)(C)C1(O)/C=C/C(C)=C\C(=O)O (stereo not given)
inactive: outcome [1] | outcome [2] | outcome [3] | outcome [4] | outcome [5] | outcome [6] | outcome [7] | outcome [8] | outcome [9] | outcome [10] | outcome [11] | outcome [12] | activity change % (negative = inhibition) [13] -6.36% | Potency [14] | outcome [15] | outcome [16] | outcome [17] | activation [18] -0.944% | max response [19] 6.6% | max response [20] -0.742%

C=C(C)[C@H]1CC=C(C)C(=O)C1
inactive: outcome [1] | outcome [2] | outcome [3] | outcome [4] | outcome [5] | outcome [6] | outcome [7] | outcome [8] | outcome [9] | outcome [10] | outcome [11] | outcome [12] | activity change % (negative = inhibition) [13] 1.99% | Potency [14] | outcome [15] | outcome [16] | outcome [17] | activation [18] -0.835% and 2.01% | max response [19] -1.19% and -3.66% | max response [20] -2.55% and 3.05%

C=CC(C)(O)CCC=C(C)C (stereo not given)
inactive: outcome [1] | outcome [2] | outcome [3] | outcome [4] | outcome [5] | outcome [6] | outcome [7] | outcome [8] | outcome [9] | outcome [10] | outcome [11] | outcome [12] | activity change % (negative = inhibition) [13] 22.9% and 4.85% | Potency [14] | outcome [15] | outcome [16] | outcome [17] | activation [18] -0.577% and 0.957% | max response [19] -3.46% and 0.843% | max response [20] 2.77% and 2.88%

COS(C)(=O)=O
inactive: outcome [1] | outcome [2] | outcome [3] | outcome [4] | outcome [5] | outcome [6] | outcome [7] | outcome [8] | outcome [9] | outcome [10] | outcome [11] | outcome [12] | activity change % (negative = inhibition) [13] 2.2% | Potency [14] | outcome [15] | outcome [16] | outcome [17] | activation [18] -0.488% | max response [19] 5.12% | max response [20] 0.398%
